Here are results for 9 compounds from PubChem BioAssay.

The nature of test [1]: compounds altering viability of human ES cells (AID 493140; call rule not given here;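 also: cells exposed to compounds for four days before counting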). Particulars: human embryonic stem cell survival screen; stronger effect = higher value.
A short description of test [2]: P. berghei load reduction in hepatocytes – cell-based, HepG2, luciferase luminescence, HepG2 viability, primary screen (AID 624349).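 Also: 100% = mean of DMSO negative control wells on the same plate.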 Particulars: P. berghei liver stage in HepG2, luciferase luminescence, concentration not given here; parasite load remaining: stronger effect = lower value; viability: measured here: HepG2 viability without parasites.
The nature of test [3]: viability loss with induced miR-34 in A549 – imaging, A549 dox-inducible miR-34, nuclei and caspase counts, primary screen (AID 1347080;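 active = compounds whose cell count with miR-34 switched on is under 0.7 times the count with it off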). The settings on record: A549 miR-34 inducible, Hoechst nuclei count, 48 h.
Test [4] is described as follows: MELAS cybrid and Rieske KO viability enhancers – cell-based, MELAS cybrids, Rieske KO mouse fibroblasts, CellTiter-Glo, primary screen (AID 1508586;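 active = mean z-score across replicates of 1.96 or higher in either the MELAS or the Rieske mutant cell line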;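 also: z relative to plate mean and SD of compound and empty wells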). Particulars: low glucose. A general note: In ATP-based viability assays light output follows the ATP content of the culture.
[5] abbreviates: stronger effect = lower value, cell number ratio, induced over uninduced.
[6] abbreviates: measured here: relative caspase fold change +Dox/-Dox.
[7] abbreviates: measured here: total cells with miR-34 induction, stronger effect = lower value.
Setting [8] is: measured here: total cells without miR-34 induction.
Where [9] appears, read: MELAS cybrid survival, CellTiter-Glo 48 h, stronger effect = higher value.
[10] abbreviates: Rieske KO mouse fibroblast survival, CellTiter-Glo 72 h.

Active and inactive are the calls of the source. Rule as the data show it, unless noted: active = parasite load remaining mostly below about 12% (no sharp cut-off); inactive = mostly above about 10%.

As to `Cc1cc(C(=O)NNCc2ccccc2)no1`, the survival in test [1] is 3.33 (inactive). Also, the parasite load remaining in test [2] was 129% (inactive). Further, the viability in test [2] was 100%. For the same compound, the fold change in test [3] (setting [5]) was 0.777 (inactive); in test [3] (setting [6]) it was 1.27. Besides, the figures for the cell count in test [3] (setting [7]) and in test [3] (setting [8]) were 8090 and 10400, respectively. For the same compound, the z-score was 0.697 (inactive) in test [4] (setting [9]) and 0.109 in test [4] (setting [10]).
As for `Cc1cc(C=Cc2ccc3cc(N(C)C)ccc3[n+]2C)c(C)n1-c1ccccc1`, the survival in test [1] was 2.17 (inactive). Besides, the parasite load remaining in test [2] was 0.11% (inactive). For the same compound, the viability in test [2] came out at 48.8%. The fold change was 1.3 (inactive) in test [3] (setting [5]) and 1.04 in test [3] (setting [6]). Moreover, the cell count in test [3] (setting [7]) was determined as 2390; in test [3] (setting [8]), 1840. Moreover, the z-score in test [4] (setting [9]) is 0.882 (inactive); in test [4] (setting [10]), 0.984.
As for `CC(=O)O[C@H]1C[C@@]2(C)[C@@H](C[C@@H](O)[C@H]3[C@@]4(C)CC[C@@H](O)[C@@H](C)C4CC[C@@]32C)/C1=C(\CCC=C(C)C)C(=O)O` (stereo partly specified), the parasite load remaining in test [2] is 147% (inactive). Besides, in test [2], the viability was 140%. Further, the results for the fold change in test [3] (setting [5]) and in test [3] (setting [6]) were 0.911 (inactive) and 1.1, respectively. For the same compound, the cell count in test [3] (setting [7]) is 8570; in test [3] (setting [8]), 9410. In addition, the figures for the z-score in test [4] (setting [9]) and in test [4] (setting [10]) were -3.27 (inactive) and -2.48, respectively.
Take `CN[C@H]1[C@@H](O)[C@H](O[C@H]2[C@@H](O)[C@@H](OC3OC(CN)=CCC3N)[C@H](N)C[C@@H]2N)OC[C@@]1(C)O` (stereo partly specified): the parasite load remaining in test [2] was 95.5% (inactive). Further, the viability in test [2] was found to be 113%. Further, the values for the fold change in test [3] (setting [5]) and in test [3] (setting [6]) were 0.885 (inactive) and 1.15, respectively. The cell count in test [3] (setting [7]) was 9450; in test [3] (setting [8]), 10700. Also, the values for the z-score in test [4] (setting [9]) and in test [4] (setting [10]) were 0.354 (inactive) and 0.0602, respectively.
In the case of `CCC(=O)OCC(=O)C1(OC(=O)CC)[C@H](C)C[C@H]2[C@H]3[C@H]([C@@H](O)C[C@@]21C)[C@@]1(C)C=CC(=O)C=C1C[C@H]3Cl` (stereo partly specified), in test [1], the survival was 4.33 (inactive). In test [2], the parasite load remaining was 104% (inactive). The viability in test [2] was determined as 97.3%. The fold change in test [3] (setting [5]) is 0.785 (inactive); in test [3] (setting [6]), 1.32. The values for the cell count in test [3] (setting [7]) and in test [3] (setting [8]) were 6260 and 7980, respectively. Besides, the results for the z-score in test [4] (setting [9]) and in test [4] (setting [10]) were 0.535 (inactive) and 0.903, respectively.
With `Cc1c(Cl)cccc1Nc1ncccc1C(=O)O`, the parasite load remaining in test [2] was 71.2% (inactive). In addition, in test [2], the viability is 70.4%. Further, the fold change was 0.943 (inactive) in test [3] (setting [5]) and 0.763 in test [3] (setting [6]). The cell count in test [3] (setting [7]) is 9020; in test [3] (setting [8]) it was 9560. For the same compound, the z-score in test [4] (setting [9]) was 0.72 (inactive); in test [4] (setting [10]) it was 0.0323.
Regarding `C/C(=C(/CCO)SSCC1CCCO1)N(C=O)Cc1cnc(C)nc1N` (stereo unspecified), the survival in test [1] is 5.83 (inactive). Moreover, in test [2], the parasite load remaining is 105% (inactive). In test [2], the viability was 73.2%. For the same compound, the fold change in test [3] (setting [5]) is 0.933 (inactive); in test [3] (setting [6]), 0.561. The cell count turned out to be 9240 in test [3] (setting [7]) and 9910 in test [3] (setting [8]). Besides, the z-score in test [4] (setting [9]) is 0.79 (inactive); in test [4] (setting [10]), 0.563.
As to `CN/C(=C/[N+](=O)[O-])NCCSCc1csc(CN(C)C)n1`, the parasite load remaining in test [2] is 74.7% (inactive). Moreover, the viability in test [2] amounted to 97.8%. For the same compound, the fold change in test [3] (setting [5]) was 0.889 (inactive); in test [3] (setting [6]), 0.967. For the same compound, the cell count in test [3] (setting [7]) stood at 9080; in test [3] (setting [8]) it was 10200. Also, the z-score is 0.561 (inactive) in test [4] (setting [9]) and -0.45 in test [4] (setting [10]).
On to `C=C(NC(=O)C(=C)NC(=O)c1csc(C2=N[C@H]3c4csc(n4)[C@H]4NC(=O)c5csc(n5)[C@H]([C@@](C)(O)[C@@H](C)O)NC(=O)[C@H]5CSC(=N5)/C(=C\C)NC(=O)[C@H]([C@@H](C)O)NC(=O)c5csc(n5)[C@]3(CC2)NC(=O)[C@H](C)NC(=O)C(=C)NC(=O)[C@H](C)NC(=O)[C@H](C(C)CC)N[C@@H]2C=Cc3c([C@H](C)O)cc(nc3[C@H]2O)C(=O)O[C@@H]4C)n1)C(N)=O` (stereo partly specified), for which, in test [2], the parasite load remaining is 8.38% (inactive). Further, the viability in test [2] was 102%. Also, the fold change in test [3] (setting [5]) was 0.85 (inactive); in test [3] (setting [6]) it was 1.56. For the same compound, the cell count in test [3] (setting [7]) was found to be 7430; in test [3] (setting [8]) it was 8740. For the same compound, the figures for the z-score in test [4] (setting [9]) and in test [4] (setting [10]) were 5.43 (active) and 3.6, respectively.

A word on the viability: it is a read-out of living cells in per cent, often relative to untreated cells.
